The results in this text go back to PubChem BioAssay.

Active and inactive are the calls of the source.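 The calls were made as follows: active = inhibition above the hit cutoff set in the earlier primary screen (cut at about 27% in these data); inactive = the rest.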

Protein phosphatase methylesterase 1 (Homo sapiens), sequence (Q9Y570 whole entry, looked up): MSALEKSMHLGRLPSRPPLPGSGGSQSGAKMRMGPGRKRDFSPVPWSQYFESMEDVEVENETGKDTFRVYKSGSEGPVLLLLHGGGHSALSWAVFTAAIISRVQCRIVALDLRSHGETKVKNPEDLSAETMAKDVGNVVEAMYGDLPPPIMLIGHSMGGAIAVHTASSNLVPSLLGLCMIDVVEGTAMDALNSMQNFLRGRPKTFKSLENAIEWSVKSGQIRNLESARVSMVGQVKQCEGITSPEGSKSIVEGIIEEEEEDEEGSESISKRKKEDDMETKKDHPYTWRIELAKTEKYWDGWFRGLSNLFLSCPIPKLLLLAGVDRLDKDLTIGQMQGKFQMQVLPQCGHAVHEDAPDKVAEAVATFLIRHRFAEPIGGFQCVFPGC

This assay concerns the target Protein phosphatase methylesterase 1 (Homo sapiens) (UniProt Q9Y570). In words: PME-1 inhibitor activity retest, confirmation, biochemical, fluorescence polarization, FP-Rh probe, triplicate (AID 2171).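 Also: 0% = enzyme with DMSO and 100% = wells lacking PME-1.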 To be noted: recombinant PME-1, FP-Rh probe fluorescence polarization; at 5.9 µM; hits give high values. Background: Fluorescence polarisation rises when a labelled molecule tumbles more slowly, as on binding a larger partner.
On to `CCc1ccc(OC)c(S(=O)(=O)Nc2ccc(Cc3ccncc3)cc2)c1`, for which the inhibition is 31.8% (active).
Next, `CNS(=O)(=O)c1cc(C(=O)OCC(=O)NC2CCCc3ccccc32)ccc1Cl` (centres undefined): 24.4% (inactive); `CN(C)c1ccc(CNC(=O)CN(C)S(=O)(=O)c2cccc3cccnc23)cc1`: 32.8% (active).
Next, `CCn1cc(C(=O)NCCCN2CC(C)CC(C)C2)c(=O)c2cc(S(=O)(=O)N(C)C3CCCCC3)ccc21` (centres undefined): 35.6% (active); `CCc1ccc(S(=O)(=O)/N=C2/C=C(Sc3ncn[nH]3)C(=O)c3ccccc32)cc1`: 52.9% (active).
Turning to `CCCCN(CC)CCCNC(=O)c1cn(C)c2ccc(S(=O)(=O)N(C)C3CCCCC3)cc2c1=O`, the inhibition was 14.5% (inactive).
For the molecule `CC(C)=NNc1nc2sc3c(c2c(=O)[nH]1)CC(C)(C)OC3`, the inhibition was 14.6% (inactive).
On to `CN(C)c1ccc(NC(=O)Nc2cccc(Cl)c2)cc1`, for which the inhibition was 19.8% (inactive).
Next, `CCOc1cccc(CNc2ccc(O)cc2)c1OCc1ccccc1Cl`: 6.79% (inactive); `COC(=O)c1cccc(C#CC(NP(=O)(c2ccccc2)c2ccccc2)c2ccccc2)c1` (centres undefined): 35.1% (active).
Turning to `Cc1[nH]c2ccccc2c1CCNC(=O)c1ccc2c(c1[N+](=O)[O-])C(=O)c1ccccc1C2=O`, the inhibition was 30.9% (active).
The result for `O=c1[nH]c(C2CCN(S(=O)(=O)c3ccc(F)cc3)CC2)nc2c1nnn2Cc1ccc2c(c1)OCCO2` reads 41% (active); that for `Cc1cc(C)c(C#N)c(SCc2nc3ccccc3[nH]2)n1`, 11.9% (inactive).
The result for `CC(C)N(C(=O)Nc1ccc2nsnc2c1)C(C)C` reads 20.8% (inactive).
The result for `O=Nc1c(O)c2ccccc2c2ccccc12` reads 65.8% (active); that for `Cc1cccc(NC(=O)COC(=O)c2cccc3c2C(=O)c2ccccc2C3=O)c1C`, 37.5% (active); that for `CCN(CC)C(=O)CSc1nc2c(sc(=S)n2-c2ccccc2)c(=O)n1Cc1ccco1`, 78.6% (active).
In the case of `Cc1ccc(N/N=C(\C#N)C(N)=S)c(C)c1`, the inhibition is 57.9% (active).
The result for `COc1ccc(C2Nc3cccc4cccc(c34)N2)cc1Br` reads 15.1% (inactive); that for `Cn1c(=O)c(NCCc2ccccc2)c2c3c(cccc31)C(=O)c1ccccc1-2`, 177% (active); that for `COc1cc(C(=O)Nc2c(C(=O)O)[nH]c3ccc(Br)cc23)cc(OC)c1OC`, 23.4% (inactive).
Next, `Oc1ccc(N=Cc2ccc(-c3cccs3)s2)cc1`: 23.3% (inactive); `CNc1ccc2c3c(cccc13)C(=O)N(C)C2=O`: 71.2% (active); `CCOC(=O)C1CCCN(C(=O)C2c3ccccc3Oc3ccccc32)C1` (centres undefined): 16% (inactive).

In general, inhibition refers to the change of the read-out against control, counted positive when it falls.
